Bioassay records deposited in PubChem BioAssay by National Center for Advancing Translational Sciences (NCATS).
MCF10A rereplic: inducers of DNA re-replication in MCF 10A breast cells; Potency, µM (top dose mostly 46.1 µM), inactives show at the highest dose activity, positive = re-replication, actives largely listed as activators; 2.9% of 350,000 active; MCF 10A DNA re-replication, Hoechst nuclear intensity, 48 h; note: % of control where 0% means no effect; nearly all actives have a fitted effect of over 50% in size
KB-V1 MDR tox: kills drug-selected multidrug resistant KB-V1 cells; KB-V1 MDR cells viability, CellTiter-Glo, 72 h; Potency, µM (series often up to 46.1 µM), usual class: cytotoxic; 3.4% of 400,000 active; AID 1347076; note: % is set by controls: 0 for no effect and ±100 for the full control effect; nearly all actives have a fitted effect of over 60% in size
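Cytotoxicity via CellTiter-Glo luminescence after 72 h compound exposure at 37 degrees C. Cells: drug-selected KB-V1 line, DMEM phenol-red free plus 10% FBS. Compounds tested at multiple concentrations; normalized data fitted to concentration-effect curves.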
PINK1 expr mod: changes PINK1 expression. PINK1 immunofluorescence, high-content cytometry, 24 h. Potency, µM (highest dose often 76.6 µM), without a hit: at the highest dose activation (PINK1 increase), usual class: activators. 0.2% of 410,000 active. AID 624263; active = well fitted activation curve with a large enough effect; inconclusive = small, poorly fitted or top-dose-only effect; cell line not stated here; note: % of control where 0% means no effect; nearly all actives have a fitted effect of over 65% in size
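Fluorescence from anti-PINK1 antibody, together with nuclear and cell stains, was scanned on a laser-scanning cytometer. Before staining, stable-line cells were incubated 24 hours with compounds at 5 concentrations; primary antibody 12 h at 10 degrees C.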
KB-3-1 cytotox: KB-3-1 parental cell cytotoxicity; KB-3-1 viability, CellTiter-Glo ATP luminescence, 72 h; 1.4% of 400,000 active; Potency, µM (highest dose often 46.1 µM), usual class: cytotoxic; note: % is set by controls: 0 for no effect and ±100 for the full control effect; nearly all actives have a fitted effect of over 60% in size
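Parental KB-3-1 viability, qHTS format: 72 h compound exposure, 37 °C; CellTiter-Glo; media-only wells and DMSO plates as controls; concentration-effect fits on corrected data.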
SW480 rereplic: induces DNA re-replication in SW480 colon adenocarcinoma cells | SW480 DNA re-replication, Hoechst DNA content imaging, 48 h | Potency, µM (top dose mostly 46.1 µM), inactives show top-dose re-replication activation, most hits filed as activators | 1.8% of 340,000 active | AID 624297; note: % of control where 0% means no effect; nearly all actives have a fitted effect of over 55% in size
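Treated cells incubate 48 hr (37 C, 5% CO2), are stained 40 min with Hoechst, and nuclear fluorescence is enumerated; a rise in nuclei with high DNA signal marks re-replication.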
Starred values were filed as active, the others as inactive; i = inactive; ? = inconclusive; / = not tested or not shown; ! = a repeat was not active; [ ] = another dose, or the depositor's remark. Sampled rows, rich in hits. Any-hit rate of the full collection: about 6.7%. Unless noted, calls come from the whole dose curve; as a rule, active = well fitted curve in the direction sought with a large enough effect; inconclusive = small, poorly fitted or top-dose-only effect, or another doubt; inactive = no such curve, though single readings can be large; an effect the other way counts as inactive or inconclusive. Potency is the fitted concentration of half-maximal effect.

SMILES	MCF10A rereplic	KB-V1 MDR tox	PINK1 expr mod	KB-3-1 cytotox	SW480 rereplic
COc1c2ccccc2nc2ccccc12	?	i	0.7%	i	23.1µM*
Cc1nc2ccccc2c(=O)n1/N=C/c1cn[nH]c1-c1ccccc1	10.3%	i	2.0%	?	-5.5%
Nc1ccc2c(C(F)(F)F)cc(C(F)(F)F)nc2n1	?	?	2.5%	i	?
CCOc1ccc(S(=O)(=O)Nc2ccccc2C(=O)Nc2ccccc2N2CCOCC2)cc1	4.0%	i	11.2µM*	i	-4.8%
Cn1nc(-c2ccccn2)nc2c(=O)n(C)c(=O)nc1-2	2.91µM*	i	-1.6%	?	0.82µM*
OCCNCc1cc(Br)ccc1OCc1ccc(Cl)cc1Cl	?	14.6µM*	-1.9%	?	?
CCC(C(=O)N1CCN(c2ccccc2OC)CC1)c1ccccc1 (configuration not stated)	?	20.6µM*	-0.9%	?	-703.1%
Cc1cc2nc(C(C)(C)C)c(CC3CCCCC3)n2c(C)c1Br	/	i	?	i	/
CCN(CC)CCNC(=O)Cc1nn(Cc2ccccc2)c(=O)c2ccccc12	174.6%	i	1.6%	i	2.31µM*
CCCCN(CCCC)CC1OCc2ccccc2CO1	11.3%	i	3.98µM*	i	-2.6%
COc1cc(-c2cc3n(C)c(C)c(CCC(=O)NC4CCCCC4)c(=O)n3n2)cc(OC)c1OC	/	/	0.8%	/	/
COc1ccc2c(c1)CC(NC(=O)Nc1c(C)cc(C)cc1C)CO2 (configuration not stated)	/	i	1.6%	i	/
CC(=O)/C=C/c1ccc2ccccc2n1	14.6µM*	i	0.0%	i	9.2µM*
CCC(=O)N1CCN(c2ccc(Cl)cc2NC(=O)c2ccc([N+](=O)[O-])o2)CC1	?	i	1.4%	i	9.2µM*
CCC1C(=O)NCCN1Cc1ccc2c(c1)CN(Cc1ccc(OC)c(OC)c1)CCO2 (configuration not stated)	/	/	0.2%	/	/
Cn1c(=O)c2cc(S(=O)(=O)NC(Cc3ccccc3)C(=O)Nc3ccc(F)cc3)ccc2n(C)c1=O (configuration not stated)	/	i	1.5%	i	/
N#Cc1c(N2CCCC(O)C2)nc(N)c2c(N)nc3c(c12)CC(=O)N3C12CC3CC(CC(C3)C1)C2 (configuration not stated)	?	14.6µM*	-4.0%	4.11µM*	4.61µM*
CCN(CCC#N)c1ccc(/C=C/c2ccnc3ccccc23)cc1	/	?	1.6%	?	/
Cc1ccc(NC(=S)N(CCCN2CCCC2)Cc2cccn2Cc2ccc(Cl)cc2)cc1Cl	?	i	3.1%	i	?
C#CCCc1cocc1/C=[N+](\[O-])c1ccc(C(=O)OCC)cc1	-3.8%	i	2.5%	i	-3.8%
COC(=O)N/N=C/c1ccc(-c2ccccc2Cl)o1	0.5%	6.51µM*	1.5%	?	-6.8%
COc1ccc(C(=O)N/N=C/C(Br)=C/c2ccccc2)cc1	?	?	2.2%	i	?
O=C(NC(=S)N1CCOCC1)c1ccc([N+](=O)[O-])cc1	-98.0%	i	-0.3%	i	0.651µM*
CN1C(=O)/C(=C\c2cc(N=Nc3ccccc3)ccc2O)SC1=S	2.91µM*	?	39.8µM*	?	-0.6%
O=C(Nc1cccc(Cl)c1)c1nc[nH]c1C(=O)NCCCCNC(=O)c1[nH]cnc1C(=O)Nc1cccc(Cl)c1	0.0%	?	-0.3%	?	-7.7%
SMILES	MCF10A rereplic	KB-V1 MDR tox	PINK1 expr mod	KB-3-1 cytotox	SW480 rereplic
COc1cc(/C=N\NC(=O)c2sc(N)nc2C)cc(OC)c1OC	20.6µM*	i	-1.5%	i	-5.1%
O=C(NCc1ccc(F)cc1F)[C@@H]1CCCN1C(=O)[C@@H]1CCCN1C(=O)c1ccccc1	/	i	-1.1%	?	/
FC(F)(F)c1ccccc1Cc1c(-c2ccc(Cl)cc2)nc2ccc(Br)cn12	/	i	5.8%	?	/
c1ccc2c(c1)CCN(c1nc3cc4c(cc3s1)OCCO4)C2	14.6µM*	?	0.7%	?	4.2%
CCN(Cc1ccc2c(c1)OCCO2)C(=O)CN1C(=O)NC2(CCCCC2)C1=O	-2.3%	18.4µM*	0.2%	i	-4.5%
Cc1ccc(O)c(C(=O)CC(=O)c2ccccc2Cl)c1	?	7.31µM*	?	?	4.9%
CCCNC(=O)c1c(N)n(-c2cc(OC)cc(OC)c2)c2nc3ccccc3nc12	16.4µM*	i	0.2%	i	9.2µM*
CCCOc1ccc2oc(=O)c3c(c2c1)CCCN3C(=O)CN1CCCC(C(=O)OCC)C1 (configuration not stated)	10.1%	11.6µM*	-1.2%	i	3.4%
Cn1c(=O)[nH]c(=O)c2c1nc(Br)n2C/C=N/Nc1ccccc1	?	i	0.0%	16.4µM*	9.6%
CCN(CC)S(=O)(=O)c1ccc2c(c1)nc(CCC(=O)Nc1ccc3c(c1)OCO3)n2C	-8.6%	i	2.6%	i	0.5%
COc1ccc(-c2nc3c4ccccc4n(CC(=O)N4CCN(c5ccc(F)cc5)CC4)c(=O)n3n2)cc1	/	i	2.3%	i	/
C[C@H](CO)N1C[C@H](C)[C@@H](CN(C)S(=O)(=O)c2cccs2)Oc2c(NS(=O)(=O)c3cn(C)cn3)cccc2C1=O	-13.9%	?	0.2%	i	-9.5%[9.22 µM]
CC1(C)CCC[C@]2(C)[C@H]3Cc4cc(O)ccc4O[C@]3(C)CC[C@@H]12	11.6µM*	i	-1.5%	i	9.7%
Cc1ccc(-n2ncc3c(N4CCN(Cc5ccccc5)CC4)ncnc32)cc1C	/	?	2.4%	i	/
COC(=O)C1=CN(c2ccc(F)cc2)C=C(C(=O)OC)C1c1cccc(Br)c1	14.6µM*	?	0.5%	?	23.1µM*
COc1cccc(NC(=O)COC(=O)C2CCCCC2)c1	-1.5%	i	2.0%	?	-7.4%
Cc1c(C(=O)O)sc2nc(-c3cccs3)cc(C(F)(F)F)c12	15.6%	i	-0.8%	i	-16.6%
CC1CC(C)CN(C(=S)Nc2ccc(SC(F)F)cc2)C1 (configuration not stated)	?	?	?	i	-1.0%
Cc1cc(C)n(NC(=S)NC2CCCC2)c(=O)c1C#N	23.1µM*	i	3.5%	i	?
CC(=O)N1CC(C)Sc2ccc(S(=O)(=O)NC(C)c3ccccc3)cc21 (configuration not stated)	9.4%	i	1.6%	i	2.1%
COc1cc(C(=O)NCc2cc(C)nc3ccccc23)cc(OC)c1OC	-5.3%	i	5.5%	i	0.2%
Cc1cc(C)n(CC(O)Cn2c3ccccc3c3ccccc32)n1 (configuration not stated)	?	i	0.3%	i	5.8%
CCOC(=O)C1=C(C)NC(C)=C(C(=O)OCC)C1c1cccc([N+](=O)[O-])c1	/	?	?	i	/
CCOc1cc(/C=C\[N+](=O)[O-])ccc1OCC(=O)Nc1ccccc1C	2.91µM*	i	-1.1%	i	?
CCc1nc2c(OCCc3cccc(OC)c3)cccn2c1N(C)C(=O)c1cccs1	/	?	0.6%	i	/
